The panel holds about 83,000 compounds, 20% with a hit somewhere; the sample as a whole holds those more often.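 Each cell line was grown in a 96-well plate and treated with one concentration of compound for 48 hours. Values below 10 were considered active.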 A number with no mark means an inactive call. The source made the active and inactive calls.

The record followed here is PubChem BioAssay (NCI).

Among the test systems are HCT-15 colon; HT29 colon; SNB-75 CNS; SNB-19 CNS; U251 CNS; PC-3 prostate; SK-MEL-5 melanoma; UACC-62 melanoma; LOX IMVI melanoma; SK-MEL-28 melanoma; SK-MEL-2 melanoma; EKVX NSCLC; SN12C renal; UO-31 renal; TK-10 renal; ACHN renal; CAKI-1 renal; A498 renal; CCRF-CEM leukemia; MOLT-4 leukemia.
Holding throughout (test): NCI-60 one-dose screen, 48 h (100 = growth as untreated, 0 = no growth, -100 = all killed)
Holding throughout (conditions): 10 µM unless noted

Turning to `O=C(CSc1nnc(-c2ccc(Cl)cc2)n1-c1ccccc1)Nc1ccc(Br)cc1`, the growth in the assay on HCT-15 colon is 67%; in the assay on HT29 colon it was 21.3%; in the assay with SNB-75 CNS it was -33.7% (active); in the assay on SNB-19 CNS, 35%; in the assay with U251 CNS, -51.8% (active); with PC-3 prostate, 13.5%. In addition, the growth in the assay on SK-MEL-5 melanoma is 31.2%; in the assay with UACC-62 melanoma, 20.2%; with LOX IMVI melanoma, -54.5% (active); in the assay on SK-MEL-28 melanoma it was 33.4%; with SK-MEL-2 melanoma, 80.9%; with EKVX NSCLC it was 24.9%. Moreover, the growth in the assay with SN12C renal is -42.9% (active); in the assay on UO-31 renal it was -19.4% (active); in the assay on TK-10 renal, -55.7% (active); in the assay with ACHN renal it was -81.9% (active); with CAKI-1 renal, -53.6% (active); in the assay with A498 renal, -60.8% (active). Moreover, the growth in the assay with CCRF-CEM leukemia is 41%; in the assay on MOLT-4 leukemia, 61.1%.
Take `COc1cc(-c2nc3sccn3c2-c2ccnc(S(C)(=O)=O)n2)ccc1F`: the growth was 77.9% in the assay with HCT-15 colon; 116% in the assay with HT29 colon; 76.1% with SNB-75 CNS; 92% in the assay on SNB-19 CNS; 99.1% in the assay on U251 CNS; 105% in the assay with PC-3 prostate. Besides, the growth was 96.5% in the assay on SK-MEL-5 melanoma; 81.3% in the assay with UACC-62 melanoma; 102% with LOX IMVI melanoma; 97.7% in the assay with SK-MEL-28 melanoma; 96% in the assay on SK-MEL-2 melanoma; 87.3% in the assay with EKVX NSCLC. The growth with SN12C renal is 88.7%; with UO-31 renal it was 85.2%; with TK-10 renal, 120%; with ACHN renal, 90.4%; in the assay with CAKI-1 renal, 85.2%; in the assay on A498 renal, 95.1%. The growth is 92.1% in the assay on CCRF-CEM leukemia and 83.5% in the assay on MOLT-4 leukemia.
Take `Nc1ccccc1NC(=O)c1ccc(NC(=O)C/C=C/c2cccnc2)cn1`: the growth with HCT-15 colon was 21.4%; in the assay with HT29 colon, 12.9%; in the assay on SNB-75 CNS, 29.4%; in the assay on SNB-19 CNS, 33.1%; in the assay with U251 CNS, 15.6%; in the assay with PC-3 prostate, 31.6%. The growth in the assay with SK-MEL-5 melanoma is -75.9% (active); in the assay with UACC-62 melanoma, 0.71% (active); in the assay on LOX IMVI melanoma, 1.78% (active); with SK-MEL-28 melanoma, -34% (active); in the assay on SK-MEL-2 melanoma, 15.9%; with EKVX NSCLC, 52.9%. The growth is 25.2% with SN12C renal; 0.829% (active) in the assay with UO-31 renal; 17.4% in the assay with TK-10 renal; 26.1% in the assay with ACHN renal; 29.2% in the assay with CAKI-1 renal; -35.3% (active) in the assay with A498 renal. Besides, the growth in the assay with CCRF-CEM leukemia is 15.8%; with MOLT-4 leukemia, 17.3%.
For the molecule `COc1c(N2CC3CCCNC3C2)c(F)cc2c(=O)c(C(=O)N/N=C/c3c[nH]c4ccccc34)cn(C3CC3)c12` (centres undefined), the growth was 57.4% in the assay with HCT-15 colon; 50.5% in the assay on HT29 colon; 99.5% in the assay with SNB-75 CNS; 103% in the assay with SNB-19 CNS; 99.2% in the assay on U251 CNS; 76.9% in the assay with PC-3 prostate. Further, the growth is 95.3% in the assay on SK-MEL-5 melanoma; 103% in the assay on UACC-62 melanoma; 90.2% with LOX IMVI melanoma; 104% in the assay on SK-MEL-28 melanoma; 110% in the assay with SK-MEL-2 melanoma; 105% in the assay on EKVX NSCLC. For the same molecule, the growth in the assay with SN12C renal was 95.7%; in the assay with UO-31 renal it was 77.2%; in the assay on TK-10 renal it was 137%; in the assay with ACHN renal it was 99.8%; with CAKI-1 renal, 98.7%; in the assay on A498 renal, 118%. Besides, the growth in the assay on CCRF-CEM leukemia is 71.2%; with MOLT-4 leukemia it was 74.1%.
Take `Cc1noc(C)c1CSc1nc2ccccc2n1-c1ccccc1`: the growth was 106% with HCT-15 colon; 106% in the assay with HT29 colon; 30.9% in the assay on SNB-75 CNS; 96.5% with SNB-19 CNS; 102% in the assay on U251 CNS; 100% with PC-3 prostate. The growth was 94.4% in the assay with SK-MEL-5 melanoma; 72.5% with UACC-62 melanoma; 88.2% in the assay on LOX IMVI melanoma; 111% in the assay on SK-MEL-28 melanoma; 107% in the assay on SK-MEL-2 melanoma; 65.2% in the assay on EKVX NSCLC. Further, the growth is 81.4% with SN12C renal; 48.8% in the assay with UO-31 renal; 58.9% in the assay on TK-10 renal; 96.1% with ACHN renal; 41.6% in the assay on CAKI-1 renal; 48.1% in the assay on A498 renal. Moreover, in the assay with MOLT-4 leukemia, the growth was 97%.
As for `NC/C(=C/F)COc1ccc2nc(NCc3cccnc3)oc2c1`, the growth in the assay with HCT-15 colon was 109%; with HT29 colon, 112%; in the assay on SNB-75 CNS, 63.1%; in the assay with SNB-19 CNS, 105%; in the assay with U251 CNS it was 105%; in the assay on PC-3 prostate it was 104%. Also, the growth in the assay with SK-MEL-5 melanoma was 99.5%; in the assay with UACC-62 melanoma, 101%; in the assay on LOX IMVI melanoma, 98%; in the assay with SK-MEL-28 melanoma, 110%; in the assay with SK-MEL-2 melanoma, 105%; with EKVX NSCLC, 68.5%. Also, the growth in the assay on SN12C renal is 86.3%; with UO-31 renal it was 62.1%; with TK-10 renal it was 74.7%; with ACHN renal, 100%; with CAKI-1 renal, 69.8%; with A498 renal, 50.5%. For the same molecule, the growth is 99.9% in the assay with CCRF-CEM leukemia and 106% with MOLT-4 leukemia.
For `COc1ccccc1N1CCN(C2=CC(=O)C(C)=C(C)C2=O)CC1`, the growth in the assay with HCT-15 colon is 100%; with HT29 colon, 104%; in the assay on SNB-75 CNS it was 102%; in the assay on SNB-19 CNS it was 104%; with U251 CNS, 98.1%; with PC-3 prostate, 95.9%. The growth was 99.4% in the assay with SK-MEL-5 melanoma; 99.5% in the assay with UACC-62 melanoma; 94.8% with LOX IMVI melanoma; 119% in the assay with SK-MEL-28 melanoma; 101% in the assay on SK-MEL-2 melanoma; 101% with EKVX NSCLC. For the same molecule, the growth in the assay with SN12C renal was 104%; with UO-31 renal, 93.7%; with TK-10 renal, 116%; in the assay with ACHN renal, 110%; in the assay on CAKI-1 renal, 104%; in the assay with A498 renal it was 86.3%. The growth with CCRF-CEM leukemia was 101%; in the assay with MOLT-4 leukemia it was 93.3%.
Turning to `CC(Nc1c(C#N)cnc2ccc(-c3cnc(N)nc3)cc12)c1ccccc1` (centres undefined), the growth with HCT-15 colon was 9.92% (active); with HT29 colon it was 17.4%; in the assay with SNB-75 CNS it was 18.9%; in the assay with SNB-19 CNS, 20.4%; with U251 CNS, 21%; in the assay on PC-3 prostate, 10.8%. The growth in the assay on SK-MEL-5 melanoma is -67.3% (active); with UACC-62 melanoma it was 3.27% (active); in the assay with LOX IMVI melanoma, 4.6% (active); in the assay on SK-MEL-28 melanoma, 17.9%; in the assay with SK-MEL-2 melanoma, 2.77% (active); in the assay with EKVX NSCLC it was 0.82% (active). The growth with SN12C renal was 14.7%; in the assay with UO-31 renal, 7.41% (active); with TK-10 renal, -20.7% (active); with ACHN renal, 14.6%; in the assay on CAKI-1 renal, 1.74% (active); in the assay with A498 renal, -38.6% (active). For the same molecule, the results for the growth with CCRF-CEM leukemia and with MOLT-4 leukemia were 19.1% and 2.96% (active), respectively.
